In all, about 53,000 sequences went through this assay and about 3,700 (7%) were called active.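 How the source made its calls: active means gene knockdowns whose robust z-score for IL-1 alpha signal is at least 2 or at most -2, so actives lie on both sides; inactive means the rest.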 Many of the other results were omitted from the sample, so actives are more common in it than they were.

This experiment can be described thus: Components of the Cytosolic LPS Sensing Pathway: Gene Identification via Genome-wide siRNA Screen.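 Further: robust z of the log signal after scaling to non-targeting control siRNA wells of the plate.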 As to conditions: RAW264.7 macrophages, IL-1a HTRF, actives lie on both sides, screened at 100 nM (by protocol), cells primed 5 h with Pam3CSK4 first. The method, boiled down:
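RAW264.7; siRNA 100 nM final, RNAiMAX, 48h 37 degrees C; Pam3CSK4 5 h; LipidA + TransIT-TKO 24 h; IL-1a HTRF; CellTiter-Glo viability; robust z vs negative-control median.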
Take GCAGGAACGUGAGGACCAUTT against Snip1: the z-score was 0.842 (inactive).
Take GGACCUGUUUGAGCAGAGGTT against Eps8l2: the z-score was 0.539 (inactive).
The result for GGAGCCAUGCUAAGAGCAUTT against Dbil5 reads 0.494 (inactive); that for GCUCCUACUACUGCUUUGCTT against Crem, 0.979 (inactive); that for GGAAAACGAGUCAAACUCATT against Lnx2, 3.4 (active).
The result for GGCCAUAUGUCAAGAAGUUTT against Svs4 reads -1.24 (inactive); that for GGAAAAAUAGGUCGAAUGATT against Arntl, 0.229 (inactive); that for UUCAUGUAGGUCUACUAUUTT against Olfr203, -0.104 (inactive).
Regarding GCCGUAGAUUUCCUUGAGUTT against Isca1, the z-score was -0.0435 (inactive).
For the sequence GGAUGGACAUCCAAGCAGGTT against Fabp9, the z-score is -1.97 (inactive).
With GCACAAGACUAACAAUACGTT against Sptbn2, the z-score was -1.26 (inactive).
Next, GGACAGACUGAAUGAGCAGTT against Faf2: 2.24 (active); GGUGACACAGGAGAAGAAGTT against Colec10: -0.00926 (inactive); CCCUAAGGAGUUUUGCGUUTT against Ikzf4: 1.58 (inactive).
In the case of GGUAACUCUCCUUAGCCAGTT against Klk10, the z-score was -0.0493 (inactive).
With GGAGCUGAGCAACAUCACATT against Il13, the z-score was -1.35 (inactive).
As for “GGAAAAGAAACCAGUUUCUTT against C230012O17Rik”, the z-score was -2.07 (active).
Regarding GGAGAAACAUCAAUUGCACTT against Thbs2, the z-score was -0.0207 (inactive).
With GGGCAUGUGAUAGAACAAUTT against Stoml1, the z-score was -0.701 (inactive).
As to GGACUUCAGAGUGGACAUUTT against Sec16b, the z-score was -0.19 (inactive).
With CGUUGGAUCUUGAUAAAACTT against Lpar2, the z-score was 0.179 (inactive).
Turning to GGAAGUGGAAAAAGUUUAGTT against Brip1, the z-score is 0.442 (inactive).
Regarding GGAUGAUCACAAAGGUAUATT against 4632404H12Rik, the z-score is 0.0665 (inactive).
As to GGACGAGGAGUACGAGCAATT against Nfkbia, the z-score is 2.6 (active).
As for GCCCUUACAUUUUAUACUATT against Zfp93, the z-score is 1.1 (inactive).
For the sequence UCCCUAACGGCCCUUUUUATT against H4c14, the z-score was -0.729 (inactive).
In the case of GGAAAAGUUGCAUUUGGUCTT against Wdr17, the z-score is -1.02 (inactive).
Take GGAGGAGUCUUGAAUCCAGTT against Yod1: the z-score is -0.122 (inactive).
Take GGAGAACAUCAAGAACAAUTT against Ap2m1: the z-score was 2.08 (active).
Next, GCCCAAGGUGAUCAUUAUUTT against Casp1: -0.15 (inactive); GGAAUCUCCACCAUACAGGTT against Vmn1r26: -0.263 (inactive); GCCUAGAAAGUCUGAAUAATT against Ifng: 0.203 (inactive).
The result for GCCUUGAUCCUACUGUAACTT against Amigo3 reads 2.12 (active); that for GGACAAAGUAUUUGUGACCTT against Cd3d, 0.00913 (inactive).
On to GGAGAGUAACAAUUAUGAATT against Pcdha9, for which the z-score was 0.983 (inactive).
In the case of GGCAGAUGGCCGAAUUGAUTT against Rest, the z-score is -1.13 (inactive).
GGGCUCCACUACCUAAUCATT against Gpr83: the z-score is -1.07 (inactive).
The result for GCGAAUAUCCAACCUAUCUTT against Itgb7 reads -0.687 (inactive); that for GGACUACAUCAACCUGGAUTT against Mlf2, 0.25 (inactive).
As for GGACUUUUUCAAAGGUUUUTT against Eif4g3, the z-score was 2.37 (active).
The result for GCAUAAGCUACUGCUGACATT against Pcdha6 reads -0.782 (inactive); that for GGGCUAUGUUCGAAGUAAATT against Kbtbd3, -0.848 (inactive); that for CCCUGUUAUUAUCUUGAUUTT against Arv1, -1.16 (inactive).
Consider GGUCUUUUCUACAUGUGGATT against Olfr389, for which the z-score is 0.268 (inactive).
GGUCUGUGAGGAACAAAAGTT against Ccnd2: the z-score is -2.26 (active).
In the case of GGAUAACAGAUGGUUAAUATT against Pramel48, the z-score is 0.202 (inactive).
Regarding GGUCCCAACGAAGAAACCATT against Cd55, the z-score was 0.475 (inactive).
Take GCUUCUAGGGACCUAUUAATT against Dhx30: the z-score was -0.0854 (inactive).
In the case of GGGUCAUGGACAAUAGAAATT against Olfr52, the z-score was -0.833 (inactive).
Consider GGGAAGUUGUCCUUGAAGATT against Cd36, for which the z-score was -0.037 (inactive).
The result for GCAUGGUAUUAGAUGAUGATT against Nexn reads -1.69 (inactive); that for GGUACUUUCGGACUCAGUUTT against Ipp, -0.0605 (inactive).
On to GCCCGGAGAAUAUUAACUATT against Mllt11, for which the z-score was 2.21 (active).
For the sequence GGAGUUGGAGAAUGACACGTT against Ift88, the z-score was 1.14 (inactive).
As to UACCCAUUGUCAAGUUGGATT against Grm4, the z-score is -0.634 (inactive).
The result for GCCCUUGCACUAUUUUUCCTT against Olfr1218 reads 0.902 (inactive); that for “GCAGUCAAUUCCCUUUUACTT against Ankmy1”, -0.876 (inactive).
On to CGAAAUUGAUUCUAUCUGCTT against Katnal1, for which the z-score is -0.59 (inactive).
Turning to UUUGAACAGUCACUCCUCGTT against Ipcef1, the z-score was 2.18 (active).
Take GAAAUUUCCUAGAUGACUCTT against Vmn1r199: the z-score is -0.447 (inactive).
Turning to CGUUCAGUGUCUGCAGGUUTT against Mrps12, the z-score is -0.0575 (inactive).
Next, GGGUAAUACUCUUUGGUGCTT against Olfr594: 0.34 (inactive); CCACUUUAGCUCCUUUAAGTT against Tet3: -0.438 (inactive).
As for GGACUUUUUCACUUUCAAATT against Ugt1a5, the z-score was -0.198 (inactive).
On to GCCCGUGUGUAAGUGCAAATT against Wfikkn2, for which the z-score was 2.25 (active).
In the case of GGAGAUUGUGGAAAUGCUUTT against Skiv2l, the z-score was 0.459 (inactive).
As for GGUCCUACAAAAAGAUGGATT against Mettl7b, the z-score is -0.536 (inactive).
Regarding CCAUACAUAAAAAGCCGCCTT against Il1rl1, the z-score is 1.29 (inactive).

These data come from PubChem BioAssay AID1508600 (Functional Genomics Laboratory (NCATS/FGL), 2020).
